{
  "source": "PubChem BioAssay AID2763",
  "about": "(National Center for Advancing Translational Sciences (NCATS), 2010)",
  "note": "Results filed as inconclusive are left out. Unmarked numbers belong to inactive results. The source made the active and inactive calls. Calls follow the shape of the dose curve; as a rule, active = well fitted inhibition curve with a large enough effect; inconclusive = small, poorly fitted or top-dose-only effect, or effect the other way; inactive = no such curve, though single readings can be large or run the other way. % is scaled to controls: 0 for no effect and ±100 for the full control effect; potency is read from the fitted curve at half-maximal effect.",
  "data": [
    {"assay": "Concentration response confirmation VP16 counterscreen for inhibitors of ROR gamma transcriptional activity; also: nearly all actives have a fitted effect of over 70% in size", "details": "Drosophila S2 Gal4-VP16 UAS-luciferase, luminescence, 20 h; series mostly up to 46.1 µM; activity change, negative = inhibition: at the top concentration", "method_in_brief": "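Drosophila Schneider cells stably carrying Gal4-VP16 under metallothionein promoter plus UAS-Photinus luciferase. Compound preincubated 1 hr, then 700 uM copper sulfate induction for 20 hr at ambient temperature; luminescence read.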", "units": {"activity change, negative = inhibition": "%"}, "values": [
      {"smiles": "O=C(NC(=S)Nc1nc(-c2ccccc2)cs1)c1cccnc1", "activity change, negative = inhibition": 16.5},
      {"smiles": "CCCCn1c(CN2CCN(c3ccccc3)CC2)nc2c1c(=O)n(C)c(=O)n2C", "Potency": "8.88 µM (active)"},
      {"smiles": "c1ccc(Cn2c(-c3ccccc3)c[n+]3c2SCCC3)cc1", "activity change, negative = inhibition": -16.3},
      {"smiles": "Cc1cc(C)c2[nH]c(C(=O)Nc3ccc4c(c3)OCO4)cc2c1", "activity change, negative = inhibition": -13.4},
      {"smiles": "Cc1cccc(-c2nc3cc(NC(=O)C4CCCO4)ccc3o2)c1", "note": "(configuration not stated)", "Potency": "2.5 µM (active)"},
      {"smiles": "O=c1oc2c3c(nn2c2ccccc12)CCCC3", "activity change, negative = inhibition": 14.9},
      {"smiles": "COc1ccc(C(=O)/C=C/c2ccc(OC)cc2OC)c(O)c1", "activity change, negative = inhibition": 20.2},
      {"smiles": "Cc1ccc(NC(=O)CCN2CCN(C)CC2)cc1", "activity change, negative = inhibition": 3.53},
      {"smiles": "CC(C)(C)NC(=O)CSc1nc2ccc(NC(=O)CSc3nnnn3Cc3ccccc3)cc2s1", "Potency": "12.5 µM (active)"},
      {"smiles": "COc1ccc(C(=O)Nc2cc(-c3ccc(C)cc3)no2)cc1", "activity change, negative = inhibition": -17.6},
      {"smiles": "COc1cccc(-c2cc(C(=O)N3CCc4ccccc4C3)[nH]n2)c1", "activity change, negative = inhibition": -10.7},
      {"smiles": "O=C1CC(c2ccc(F)cc2)CC(O)=C1C1NCCc2ccccc21", "note": "(configuration not stated)", "activity change, negative = inhibition": 1.75},
      {"smiles": "COc1ccc(CNC(=O)COC(=O)C2CC3C=CC2C3)cc1", "note": "(configuration not stated)", "activity change, negative = inhibition": 0.307},
      {"smiles": "CCN1CCN(CCC(=O)Nc2ccccc2)CC1", "activity change, negative = inhibition": -3.58},
      {"smiles": "CCN(C1CCCCC1)S(=O)(=O)c1ccc(S(=O)(=O)NCc2ccncc2)cc1", "Potency": "28.1 µM (active)"},
      {"smiles": "CCOc1cccc(-c2cc(-c3n[nH]c(=S)n3CC)c3ccccc3n2)c1", "activity change, negative = inhibition": -3.87},
      {"smiles": "COC(=O)c1ccc(Oc2cc(C)nc(-n3nc(C)cc3C)n2)cc1", "Potency": "7.91 µM (active)"}
    ]}
  ]
}
